Assay results reported in the supplement of paper PMC11732987, “Enantioselective OTUD7B fragment discovery through chemoproteomics screening and high-throughput optimisation” (Communications Chemistry, 2025).

Key:
Experiment in all cases: log2 ratio of Biotin-Ahx-Ub-VS probe labelling (fragment/DMSO); higher = less target engagement (more negative = stronger competition), active = hit call of the paper (q ≤ 0.05, log2 ratio ≤ -1)
Settings in all cases: compound concentration: 200 uM; treatment time: 3 h
USP19 = target: T1, USP19 (UniProt O94966)
T1 sequence (whole entry): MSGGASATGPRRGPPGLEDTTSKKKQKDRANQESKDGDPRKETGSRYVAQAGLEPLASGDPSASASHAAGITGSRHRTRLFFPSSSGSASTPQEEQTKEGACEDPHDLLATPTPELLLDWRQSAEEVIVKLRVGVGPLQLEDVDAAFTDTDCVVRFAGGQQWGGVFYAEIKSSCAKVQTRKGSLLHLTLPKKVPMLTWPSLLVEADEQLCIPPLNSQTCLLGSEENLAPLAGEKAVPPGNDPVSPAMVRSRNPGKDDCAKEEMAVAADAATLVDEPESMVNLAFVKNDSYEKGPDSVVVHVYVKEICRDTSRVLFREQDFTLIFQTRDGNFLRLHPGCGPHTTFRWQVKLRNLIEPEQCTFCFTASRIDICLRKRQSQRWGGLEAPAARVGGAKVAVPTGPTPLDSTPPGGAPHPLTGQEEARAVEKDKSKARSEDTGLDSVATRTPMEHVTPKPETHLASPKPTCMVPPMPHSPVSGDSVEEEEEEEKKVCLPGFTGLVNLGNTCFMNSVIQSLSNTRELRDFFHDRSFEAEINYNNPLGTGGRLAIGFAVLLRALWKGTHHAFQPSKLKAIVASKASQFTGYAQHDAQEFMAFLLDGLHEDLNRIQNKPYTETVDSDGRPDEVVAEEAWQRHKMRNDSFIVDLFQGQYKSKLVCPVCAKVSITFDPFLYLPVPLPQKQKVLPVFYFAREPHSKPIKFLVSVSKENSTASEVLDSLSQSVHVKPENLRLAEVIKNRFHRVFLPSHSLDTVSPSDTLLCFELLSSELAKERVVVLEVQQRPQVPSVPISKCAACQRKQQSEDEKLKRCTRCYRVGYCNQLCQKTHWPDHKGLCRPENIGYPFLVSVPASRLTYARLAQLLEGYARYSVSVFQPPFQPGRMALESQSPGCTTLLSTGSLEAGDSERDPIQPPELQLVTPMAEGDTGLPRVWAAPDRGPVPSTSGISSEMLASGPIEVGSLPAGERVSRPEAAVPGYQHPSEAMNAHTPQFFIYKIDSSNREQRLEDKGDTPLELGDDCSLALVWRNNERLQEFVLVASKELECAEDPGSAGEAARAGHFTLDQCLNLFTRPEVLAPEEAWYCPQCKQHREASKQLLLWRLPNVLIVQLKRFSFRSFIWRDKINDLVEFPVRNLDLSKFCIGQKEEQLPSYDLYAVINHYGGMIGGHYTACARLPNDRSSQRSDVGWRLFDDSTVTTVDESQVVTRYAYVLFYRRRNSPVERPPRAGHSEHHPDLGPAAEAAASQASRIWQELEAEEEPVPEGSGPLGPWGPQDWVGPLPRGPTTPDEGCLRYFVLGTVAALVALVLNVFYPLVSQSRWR
Method in brief: (§1)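 Triplicate samples of HEK293T lysate, 495 µg each, received fragment at 200 µM or vehicle for 3 h, followed by Biotin-Ahx-Ub-VS (0.5 µM final) for 1 h. After NeutrAvidin enrichment of labelled DUBs and LysC/trypsin digestion, peptides were run by diaPASEF LC-MS/MS. The values are average log2 fragment/vehicle ratios from global-median-normalised Spectronaut label-free quantities, tested by unpaired t-test on proteins having ≥2 unique peptides.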

USP22 = target: T2, USP22 (UniProt Q9UPT9)
T2 sequence (whole entry): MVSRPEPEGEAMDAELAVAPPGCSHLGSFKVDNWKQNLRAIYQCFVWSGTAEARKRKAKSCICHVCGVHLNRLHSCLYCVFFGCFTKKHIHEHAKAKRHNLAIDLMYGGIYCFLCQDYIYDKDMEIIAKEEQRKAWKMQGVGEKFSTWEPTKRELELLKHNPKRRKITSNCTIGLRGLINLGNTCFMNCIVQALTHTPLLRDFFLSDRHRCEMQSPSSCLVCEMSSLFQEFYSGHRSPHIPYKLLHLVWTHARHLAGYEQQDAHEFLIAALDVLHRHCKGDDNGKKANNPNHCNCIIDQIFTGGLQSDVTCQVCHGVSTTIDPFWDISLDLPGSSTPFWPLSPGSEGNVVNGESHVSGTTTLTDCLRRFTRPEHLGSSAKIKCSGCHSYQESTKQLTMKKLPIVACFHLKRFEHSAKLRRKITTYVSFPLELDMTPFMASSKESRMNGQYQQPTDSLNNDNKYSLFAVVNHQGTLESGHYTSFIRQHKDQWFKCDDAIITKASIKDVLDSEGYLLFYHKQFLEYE
Method in brief: as §1

USP24 = USP24 (UniProt Q9UPU5)
Sequence of USP24 (Q9UPU5 whole entry): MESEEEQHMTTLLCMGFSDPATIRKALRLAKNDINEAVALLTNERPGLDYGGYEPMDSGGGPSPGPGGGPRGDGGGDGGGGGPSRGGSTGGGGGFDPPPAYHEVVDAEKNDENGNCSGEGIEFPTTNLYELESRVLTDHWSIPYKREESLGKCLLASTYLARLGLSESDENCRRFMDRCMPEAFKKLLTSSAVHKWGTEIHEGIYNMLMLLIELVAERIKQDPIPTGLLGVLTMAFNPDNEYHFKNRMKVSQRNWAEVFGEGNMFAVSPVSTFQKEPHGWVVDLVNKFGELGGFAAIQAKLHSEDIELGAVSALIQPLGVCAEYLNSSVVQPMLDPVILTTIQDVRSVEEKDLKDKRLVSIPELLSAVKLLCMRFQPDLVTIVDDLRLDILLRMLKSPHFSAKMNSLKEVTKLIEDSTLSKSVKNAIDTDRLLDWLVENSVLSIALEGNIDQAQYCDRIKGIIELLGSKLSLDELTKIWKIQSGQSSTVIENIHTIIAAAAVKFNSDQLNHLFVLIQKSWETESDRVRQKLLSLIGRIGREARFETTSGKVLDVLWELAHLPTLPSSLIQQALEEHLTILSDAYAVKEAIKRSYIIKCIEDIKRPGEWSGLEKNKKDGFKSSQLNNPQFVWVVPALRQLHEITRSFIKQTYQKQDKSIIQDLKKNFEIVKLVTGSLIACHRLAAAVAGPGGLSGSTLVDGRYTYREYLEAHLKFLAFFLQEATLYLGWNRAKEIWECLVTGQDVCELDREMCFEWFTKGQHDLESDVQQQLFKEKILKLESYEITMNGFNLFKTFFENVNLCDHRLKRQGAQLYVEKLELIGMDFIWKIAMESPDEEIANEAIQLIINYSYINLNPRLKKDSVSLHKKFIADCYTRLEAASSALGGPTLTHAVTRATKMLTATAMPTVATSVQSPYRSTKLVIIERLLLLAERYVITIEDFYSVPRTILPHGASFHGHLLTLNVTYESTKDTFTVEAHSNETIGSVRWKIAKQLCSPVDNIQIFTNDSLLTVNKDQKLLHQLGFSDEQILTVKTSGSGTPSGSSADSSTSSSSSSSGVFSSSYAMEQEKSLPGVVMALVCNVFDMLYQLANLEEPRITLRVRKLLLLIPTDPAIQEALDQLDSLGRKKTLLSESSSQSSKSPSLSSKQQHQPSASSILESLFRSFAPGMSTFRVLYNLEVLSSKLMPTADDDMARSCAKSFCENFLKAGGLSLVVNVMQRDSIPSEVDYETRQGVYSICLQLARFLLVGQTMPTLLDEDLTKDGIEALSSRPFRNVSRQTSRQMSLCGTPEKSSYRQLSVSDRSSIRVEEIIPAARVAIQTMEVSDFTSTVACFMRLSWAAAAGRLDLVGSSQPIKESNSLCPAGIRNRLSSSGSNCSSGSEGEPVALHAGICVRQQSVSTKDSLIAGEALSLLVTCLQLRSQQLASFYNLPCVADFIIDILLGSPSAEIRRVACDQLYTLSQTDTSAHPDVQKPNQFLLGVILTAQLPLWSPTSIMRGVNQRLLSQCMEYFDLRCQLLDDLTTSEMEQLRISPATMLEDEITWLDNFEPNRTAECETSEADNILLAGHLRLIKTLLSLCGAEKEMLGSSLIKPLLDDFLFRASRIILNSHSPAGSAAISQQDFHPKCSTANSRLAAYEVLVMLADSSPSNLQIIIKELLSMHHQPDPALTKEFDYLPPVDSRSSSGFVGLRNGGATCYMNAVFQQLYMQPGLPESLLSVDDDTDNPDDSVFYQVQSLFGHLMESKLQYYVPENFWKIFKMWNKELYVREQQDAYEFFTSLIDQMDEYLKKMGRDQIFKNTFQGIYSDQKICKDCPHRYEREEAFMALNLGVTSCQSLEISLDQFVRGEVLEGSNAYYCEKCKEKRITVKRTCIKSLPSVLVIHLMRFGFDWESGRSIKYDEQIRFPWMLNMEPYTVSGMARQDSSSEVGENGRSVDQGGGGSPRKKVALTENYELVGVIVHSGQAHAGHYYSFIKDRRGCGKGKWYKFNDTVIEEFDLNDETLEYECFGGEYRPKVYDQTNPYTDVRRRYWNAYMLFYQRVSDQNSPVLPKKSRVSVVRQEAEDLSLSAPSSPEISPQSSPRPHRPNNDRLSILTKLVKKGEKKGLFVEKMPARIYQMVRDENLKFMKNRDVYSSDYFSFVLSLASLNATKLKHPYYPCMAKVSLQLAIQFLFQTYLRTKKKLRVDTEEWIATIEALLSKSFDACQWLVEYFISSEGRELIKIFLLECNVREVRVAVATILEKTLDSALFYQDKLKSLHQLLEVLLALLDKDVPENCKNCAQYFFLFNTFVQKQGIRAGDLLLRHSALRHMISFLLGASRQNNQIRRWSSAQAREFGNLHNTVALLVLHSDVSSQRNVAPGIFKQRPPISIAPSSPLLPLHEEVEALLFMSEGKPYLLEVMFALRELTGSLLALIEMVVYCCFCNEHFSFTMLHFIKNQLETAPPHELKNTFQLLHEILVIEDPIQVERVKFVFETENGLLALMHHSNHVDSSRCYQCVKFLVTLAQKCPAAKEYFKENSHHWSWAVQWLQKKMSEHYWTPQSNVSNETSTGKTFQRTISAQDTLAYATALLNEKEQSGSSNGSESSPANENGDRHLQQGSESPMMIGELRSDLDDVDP
Method in brief: as §1

USP25 = target: T3, USP25 (UniProt Q9UHP3)
T3 sequence (whole entry): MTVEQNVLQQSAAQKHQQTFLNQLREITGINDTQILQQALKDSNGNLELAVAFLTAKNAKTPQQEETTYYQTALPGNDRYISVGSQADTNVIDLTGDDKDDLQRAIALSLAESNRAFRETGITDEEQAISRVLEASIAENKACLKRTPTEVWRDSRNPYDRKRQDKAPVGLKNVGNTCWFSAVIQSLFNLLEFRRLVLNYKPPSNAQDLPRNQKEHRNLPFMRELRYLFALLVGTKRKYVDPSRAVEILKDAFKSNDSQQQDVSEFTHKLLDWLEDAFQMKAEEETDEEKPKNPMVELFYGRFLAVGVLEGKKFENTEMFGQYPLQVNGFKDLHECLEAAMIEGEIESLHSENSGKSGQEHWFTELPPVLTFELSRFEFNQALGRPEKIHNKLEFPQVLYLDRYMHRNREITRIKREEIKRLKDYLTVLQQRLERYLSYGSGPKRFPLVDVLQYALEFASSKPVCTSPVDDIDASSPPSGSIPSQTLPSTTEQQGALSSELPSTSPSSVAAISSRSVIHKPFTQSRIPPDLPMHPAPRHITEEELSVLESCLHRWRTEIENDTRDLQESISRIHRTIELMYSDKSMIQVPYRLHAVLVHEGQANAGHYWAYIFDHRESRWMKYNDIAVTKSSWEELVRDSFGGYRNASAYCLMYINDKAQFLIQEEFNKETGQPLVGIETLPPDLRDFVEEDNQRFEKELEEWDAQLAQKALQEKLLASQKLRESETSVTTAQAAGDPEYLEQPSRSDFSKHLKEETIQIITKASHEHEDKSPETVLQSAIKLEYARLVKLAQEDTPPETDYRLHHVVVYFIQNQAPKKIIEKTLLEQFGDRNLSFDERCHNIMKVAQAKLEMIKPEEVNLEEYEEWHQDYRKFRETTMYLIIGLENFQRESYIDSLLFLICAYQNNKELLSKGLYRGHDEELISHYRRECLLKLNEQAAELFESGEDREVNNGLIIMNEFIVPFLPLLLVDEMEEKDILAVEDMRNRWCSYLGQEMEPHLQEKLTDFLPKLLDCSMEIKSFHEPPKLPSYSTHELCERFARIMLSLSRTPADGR
Method in brief: as §1

USP28 = target: T4, USP28 (UniProt Q96RU2)
T4 sequence (whole entry): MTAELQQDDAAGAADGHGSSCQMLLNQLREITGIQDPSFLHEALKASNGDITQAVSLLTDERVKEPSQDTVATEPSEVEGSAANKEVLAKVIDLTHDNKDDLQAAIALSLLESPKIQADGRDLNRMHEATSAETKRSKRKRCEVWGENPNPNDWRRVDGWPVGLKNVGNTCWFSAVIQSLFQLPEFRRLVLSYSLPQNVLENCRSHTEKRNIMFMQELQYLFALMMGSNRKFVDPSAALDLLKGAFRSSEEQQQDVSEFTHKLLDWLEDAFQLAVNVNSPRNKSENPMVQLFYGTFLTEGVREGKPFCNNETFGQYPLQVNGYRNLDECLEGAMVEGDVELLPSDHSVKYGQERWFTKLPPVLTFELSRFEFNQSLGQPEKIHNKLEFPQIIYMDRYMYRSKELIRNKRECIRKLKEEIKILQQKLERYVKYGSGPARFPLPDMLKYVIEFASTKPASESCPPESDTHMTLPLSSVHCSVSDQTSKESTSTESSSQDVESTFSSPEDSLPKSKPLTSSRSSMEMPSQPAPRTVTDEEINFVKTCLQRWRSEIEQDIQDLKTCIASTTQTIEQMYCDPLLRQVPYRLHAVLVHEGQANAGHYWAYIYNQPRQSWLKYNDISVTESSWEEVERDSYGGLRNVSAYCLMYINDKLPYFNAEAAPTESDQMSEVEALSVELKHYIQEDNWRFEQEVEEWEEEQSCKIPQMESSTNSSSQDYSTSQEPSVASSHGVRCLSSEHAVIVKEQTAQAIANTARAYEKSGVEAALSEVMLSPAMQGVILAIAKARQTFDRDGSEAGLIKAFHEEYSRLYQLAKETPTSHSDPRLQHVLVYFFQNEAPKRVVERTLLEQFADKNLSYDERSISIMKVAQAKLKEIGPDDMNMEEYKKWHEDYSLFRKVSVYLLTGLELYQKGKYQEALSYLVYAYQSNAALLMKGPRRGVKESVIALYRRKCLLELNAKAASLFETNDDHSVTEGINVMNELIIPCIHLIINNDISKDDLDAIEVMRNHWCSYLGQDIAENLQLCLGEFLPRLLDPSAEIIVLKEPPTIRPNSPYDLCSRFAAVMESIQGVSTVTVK
Method in brief: as §1

Measured: log2 ratio of Biotin-Ahx-Ub-VS probe labelling

C[C@H]1CN(C(=O)CCl)CCN1C(=O)c1cnn(C)c1.Cl
inactive: USP19 -0.18 | USP22 -0.177 | USP24 -0.132 | USP25 -0.0187 | USP28 -0.325
